Measurements published in PubChem BioAssay AID1863 (Southern Research Specialized Biocontainment Screening …, 2009).
“And” between values parts separate entries of the source, which are not always exact repeats. Equal values may be shown once. Among all 300,000 compounds or so, about 480 (0.16%) were called active.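 The calls were made as follows: active = inhibition over 29.93%, a cutoff 3 SD above the screen mean, later confirmed by dose response; inconclusive = inhibition over 29.93% but no dose response follow-up; inactive = inhibition at most 29.93% or unconfirmed.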 The list is a sample of the results. Measured potencies and affinities stand elsewhere.

Test: PhoP-dependent GFP reporter repression – Salmonella Typhimurium, primary screen (AID 1863);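 also: 0% = low Mg2+ inducing control and 100% = high Mg2+ repressing control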
Details: S. Typhimurium PhoP-regulated promoter GFP reporter, 4 h; at 50 µM; active compounds read high

inhibition, inactive:
CCN(CCCCN1C(=O)c2ccccc2C1=O)c1ccc2c(c1)C(=O)N(C)C2=O -8.03%
COc1ccc(-c2cc3ccccc3n2CC(O)Cn2nc(C)cc2C)cc1 (stereo not drawn) 1.53%
O=C(O)c1cn(-c2ccc(N3CCCC3)c(F)c2)c2c(F)c(F)c(F)cc2c1=O -6.63%
O=C(O)c1cn(-c2ccc(F)cc2)c2cc(Cl)c(F)cc2c1=O 5.58%
O=C(/C=C/c1ccc([N+](=O)[O-])cc1)NCCc1ccccc1 6.48%
O=c1cc(N2CCN(c3ccccc3F)CC2)[nH]c(=O)n1-c1ccc(Br)cc1 -3.95%
Cc1sc2ncnc(N/N=C/c3cccc(O)c3)c2c1C -0.11%
Cc1sc2ncnc(Nc3ccccc3)c2c1C 8.39%
Cc1sc2ncnc(N/N=C/c3ccc(O)cc3)c2c1C 11.1%
C/C(=N\Nc1ncc(Cl)cc1Cl)c1ccccn1 9.66%
C=CCN(c1ccc(C(=O)NCCCn2ccnc2)cc1)S(C)(=O)=O 0.81%
Cc1ccc2c(=O)c(C(=O)c3ccc(F)cc3)cn(CC(=O)NCc3ccco3)c2n1 -4.56%
CCOC(=O)c1c(NC(=O)COC(=O)c2ccccn2)sc(C(=O)N(C)C)c1C 2.57%
C/C(=N\NC(=O)c1cc(Br)ccc1O)c1ccccn1 3.69%
C/C(=N\NC(=O)c1ccccc1Cl)c1ccccn1 5.97%
COc1ccc(CC(=S)NCCc2ccccc2)cc1 -4.36%
O=C(NC1CCCC1)C(c1ccccn1)N(Cc1ccc(F)cc1)C(=O)c1csnn1 (stereo not drawn) 0.43%
CCCCCCSc1cc(-c2nc3ccc(Cl)cn3c2NCCCC)ccc1OC -3.84%
CCCCn1nnnc1NCc1cc(OC)c(OC)cc1OC 35.9%
CC(=O)Oc1ccc(OC(C)=O)c(SCCCCCCl)c1 -1.06%
COc1cc2ccc3c(CCN(C)C)cc(OC)c(OC)c3c2cc1OC -2.35%
O=C(Nc1ccc(S(=O)(=O)N2CCc3ccccc3C2)cc1)C1CCCO1 (stereo not drawn) 13.2%
CCCCCn1c(CCNC(=O)c2cccs2)nc2ccccc21 11.2%
COc1ccccc1C(=O)OCc1ccc2sc(C)nc2c1 5.75%
C=CCNc1nc(Cl)nc(Nc2ccc([N+](=O)[O-])cc2)n1 13.8%
CC(C)c1cc(=O)n2[nH]c(SCc3ccccc3Cl)nc2n1 -7.54%
CCCOc1ccc(C(=O)NCCC(=O)NCCCC(=O)O)cc1 8.01%
CN(C)C/C(Cl)=C(\Cl)c1ccccc1 4.69%
CC(C)N1CCc2c(sc(NC(=O)c3ccc([N+](=O)[O-])o3)c2C(N)=O)C1 18%
CN1CCc2c(sc(NC(=O)c3ccco3)c2C(N)=O)C1 -4.37%
NC(=O)c1c(NC(=O)c2ccc([N+](=O)[O-])o2)sc2c1CCCC2 -3.86%
COC(=O)c1c(NC(=O)c2ccco2)sc2c1CCN(C(C)C)C2 3.8%
CC(C)(C)c1ccc(C(=O)N2CCN(C(=O)c3ccco3)CC2)cc1 1.4%
Cc1nn(-c2ccccc2)c(N2CCCC2)c1C=O -1.38%
O=S(=O)(c1ccccc1)c1nc(-c2ccco2)oc1NCCCn1ccnc1 5.16%
CC(C)N(C(=O)COC(=O)[C@@H]1CC(O)CN1S(=O)(=O)c1ccc(C(C)(C)C)cc1)C(C)C (stereo partly drawn) 0.76%
CC(=O)C[C@H]1c2cc(C(F)(F)F)ccc2S(=O)(=O)N1c1ccc(N(C)C)cc1 -9.83%
Cc1c(N2C(=O)c3ccc(Br)cc3C2=O)c(=O)n(-c2ccccc2)n1C 2.78%
CCCCCCCC(=O)N1CCN(c2cc3c(cc2F)c(=O)c(C(=O)O)cn3CC)CC1 9.66%
CCn1cc(C(=O)O)c(=O)c2cnc(N3CCN(C(=S)Nc4ccccc4)CC3)nc21 5.11%
C=CCNC(=S)N1CCN(c2ncc3c(=O)c(C(=O)O)cn(CC)c3n2)CC1 14%
CCCCCCn1cc(C(=O)O)c(=O)c2cc(F)c(N3CCN(C(=O)OCC)CC3)cc21 5.63%
CCCCCCCCC(=O)N1CCN(c2cc3c(cc2F)c(=O)c(C(=O)O)cn3CC)CC1 1.94%
CCOC(=O)c1cn(CC)c2cc(N3CCN(C)CC3)c(F)cc2c1=O 0.76%
O=C(N/N=C1\CC2CC=CC12)c1ccccc1Cl (stereo not drawn) -4.57%
CC1(C)C(=O)Nc2ccccc2N1C(=O)c1ccc([N+](=O)[O-])cc1 7.48%
CCS(=O)(=O)N1CCCC(C(=O)NCC2CCCO2)C1 (stereo not drawn) 9.13%
COCCn1c(SCc2nnc(-c3ccccc3)o2)nc2sc3c(c2c1=O)CCC3 1.92%
O=C(NCc1cccnc1)/C(=C/c1ccco1)NC(=O)c1ccccc1 -2.07%
CCOc1ccc(C(=O)OCC(=O)NCCCc2ccccc2)cc1 -6.34%
COCCN1C=C2C(=O)C(C)(OC(=O)C3CCCC3)C(=O)C(c3ccccc3)=C2C=C1CCCC(=O)OC (stereo not drawn) 0.275%
O=C(c1ccc(NS(=O)(=O)c2ccc3c(c2)OCCO3)cc1)N1CCCCC1 -6.01%
Cn1cc(S(=O)(=O)NC2CCCCC2)c(=O)n(C)c1=O -6.38%
Cc1cc(C)nc(/N=C(\N)N(Cc2ccccc2)Cc2ccccc2)n1 -3.9%
COc1ccc(/C=N/NS(=O)(=O)c2ccc(C)cc2)cc1OC(=O)c1ccccc1 -3.56%
O=C(O)c1cn(C2CC2)c2cc(N3CCN(S(=O)(=O)c4ccc5c(c4)OCCO5)CC3)c(F)cc2c1=O 28.5%
CCCCCCn1cc(C(=O)O)c(=O)c2cc(F)c(N3CCN(C)CC3)cc21 -2.32%
CCN(C(=O)COC(=O)c1ccc(C)c(S(=O)(=O)N2CCCCC2)c1)C1CCS(=O)(=O)C1 (stereo not drawn) -0.22%
CC(Oc1ccccc1)C(=O)N=C1SC2CS(=O)(=O)CC2N1c1cccc(F)c1 (stereo not drawn) -0.94%
COc1ccc(S(=O)(=O)N(C)c2ccc(C(=O)NCC3CCCO3)cc2)cc1 (stereo not drawn) 15.5%
CN(C)NC1CC(=O)N(c2ccccc2)C1=O (stereo not drawn) -0.29%
CCOP(=O)(OCC)C(C)(C)NC(=O)c1cc([N+](=O)[O-])cc([N+](=O)[O-])c1 -1.13%
O=C1Nc2ccccc2C1=O 6.44%
O=C1C(O)=C(O)C(=O)c2ccccc21 9.48%
COC(=O)C1=C(SC)N(c2ccccc2)C(c2ccccc2)CC1=O (stereo not drawn) 11.8%
NC(=O)C[n+]1ccc(/C=N/O)cc1 -4.29%
CCCCCCCCCCCCCCCC[n+]1ccc(C(N)=O)cc1 20.5%
CCS(=O)(=O)N1CCCC(C(=O)NCCCOC)C1 (stereo not drawn) -8.48%
CC1(N(O)/C=C2\C=CC=CC2=O)CCCCC1=O (stereo not drawn) -4.1%
COC(=O)CCC(=O)Nc1ccccc1C(N)=O 15.3%
CN(C)S(=O)(=O)c1cccc(NC(=S)N/N=C/c2ccc(O)c(O)c2O)c1 -0.51%
COc1ccc(O)c(/C=N/NC(=S)Nc2cccc(S(=O)(=O)N(C)C)c2)c1 22.2%
Cc1ccc(Nc2nc(N)c([N+](=O)[O-])c(NCc3ccccc3)n2)cc1 -2.58%
Nc1ccc2c(c1)C(=O)c1ccccc1C2=O 8.76%
O=C1C(=O)c2ccc(-c3ccccc3)cc2-c2ccccc21 -10.4%
CC(=O)Nc1ccc(S(=O)(=O)N2C(C)CCCC2C)cc1 (stereo not drawn) 11.1%
COc1cc(/C=N/NC(=O)Cn2nnc3ccccc32)ccc1O -5.12%
COc1ccc(/C=N/NC(=O)Cn2nnc3ccccc32)cc1OC -6.81%
COCCNC(=O)C1CCC(Cn2c(=S)[nH]c3ccccc3c2=O)CC1 (stereo not drawn) 4.17%
CC(C)(C)/C(O)=C/c1nc2ccccc2oc1=O -5.43%
Cc1ccc2oc(=O)c(/C=C(\O)C(C)(C)C)nc2c1 -0.34%
CC(=O)Nc1ccc(CN(C)CC2CCCN(CCc3cccc(C(F)(F)F)c3)C2)cc1 (stereo not drawn) 8.69%
COc1ccccc1N=CC=C1OC(C)(C)C(C)(C)O1 -3.09%
CNC[C@@H](C)NC[C@@H](Cc1ccccc1)NCCc1ccccc1 9.81%
CCC[C@@H](CNC)NC[C@H](Cc1ccccc1)NCCCCc1ccccc1 3.18%
CCC[C@H](CN[C@@H](CNC)[C@H](C)CC)NCCc1cc(C(F)(F)F)cc(C(F)(F)F)c1 19.5%
CC(Cc1cccc(C(F)(F)F)c1)NCCOC(=O)c1ccccc1 (stereo not drawn) -9.48% and -7.52%
Cc1ccccc1-c1noc(CCC(=O)NCC2CCCO2)n1 (stereo not drawn) 6.26%
O=C1OCCC/C1=C\c1ccc2c(c1)OCO2 1.4%
O=C(Cc1nc2ccccc2[nH]1)c1cccc([N+](=O)[O-])c1 -11.1%
CCC(=O)N1C(=O)C2(Nc3ccccc3N2)c2ccccc21 -1.88%
CC(C)(C)c1ccc(NC(=O)COC(=O)c2ccc(NS(=O)(=O)c3ccc(F)c(F)c3)cc2)cc1 1.23%
CCCOc1ccc(Cc2nc(N)nc(N)n2)cc1 20.1%
CC(C)Oc1ccc(Cc2cnc(=S)[nH]c2N)cc1 5.16%
CCCCOc1ccc(CN(C)c2ncnc(N)n2)cc1 -10.1%
COc1cc(C)c(Cc2cnc(N)nc2N)cc1OC -1.03%
Cc1cc(=O)[nH]c(Cc2ccc(OC(C)C)cc2)n1 10.3%
COc1ccc(Cc2c(N)nc(N)nc2N)cc1 2.89%
